Screens deposited in PubChem BioAssay by several laboratories.
An excerpt weighted towards active compounds, which were near 4.1% of everything screened.
VHR inh abs: blocks human VHR1 dual specificity phosphatase; recombinant VHR phosphatase, pNPP absorbance; 290,000 tested, 0.52% active; P51452; inhibition, % at 13.3 µM; in the data active = inhibition above about 50%
Target sequence (P51452 whole entry, looked up): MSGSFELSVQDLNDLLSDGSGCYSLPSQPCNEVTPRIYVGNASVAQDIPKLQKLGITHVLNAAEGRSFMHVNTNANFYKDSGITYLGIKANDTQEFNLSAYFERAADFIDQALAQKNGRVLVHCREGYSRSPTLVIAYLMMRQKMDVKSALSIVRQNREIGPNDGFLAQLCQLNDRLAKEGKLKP
BoNT-F LC inh: BoNT F light chain protease inhibition; Multiplex microsphere protease cleavage assay, flow cytometry; 360,000 tested, 0.22% active; inhibition, % at 10 µM; AID 588497; in the data active = inhibition above about 35%, passing the limit was not always enough; inconclusive = no clear call, values can overlap the other calls
Autofluor counter: compound fluorescence in toxin protease inhibitor counterscreen; 360,000 tested, 3.1% active; compound autofluorescence counterscreen, microsphere flow cytometry; hits give high values; fluorescence intensity (concentration not given with the values); AID 624483; in the data active = fluorescence intensity above about 16000; inconclusive = no clear call, values can overlap the other calls
BoNT-A LC inh2: inhibitors of Botulinum neurotoxin A light chain protease; 360,000 tested, 0.17% active; multiplex microsphere protease substrate cleavage, flow cytometry; inhibition, % at 10 µM; AID 588499
MazF activator: MazEF (E. coli) toxin RNase activation | P0AE70 | FAM/BHQ RNA-DNA oligo cleavage fluorescence, 5 h | activation, % at 20 µM | 350,000 tested, 0.32% active; in the data active = activation above about 50%
Target sequence (P0AE70 whole entry, looked up): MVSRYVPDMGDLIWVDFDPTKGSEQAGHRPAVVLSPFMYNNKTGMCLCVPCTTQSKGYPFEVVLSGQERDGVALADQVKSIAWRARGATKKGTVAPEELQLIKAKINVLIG
Anthrax LF prot: anthrax lethal factor protease inhibition; P15917; inhibition, % at 10 µM; multiplex microsphere protease cleavage assay, LF; 360,000 tested, 0.12% active
A number is an active result; n = inactive; u = inconclusive; x = no result given; + = active, no number; ! = a repeat was not active. Cut-off read from the data, not from the text of the source, unless noted: active = inhibition above about 30%; inconclusive = no clear call, values can overlap the other calls; inactive = below that.

SMILES	VHR inh abs	BoNT-F LC inh	Autofluor counter	BoNT-A LC inh2	MazF activator	Anthrax LF prot
CCc1nc2scc(-c3ccc(C)cc3)c2c(=O)n1N	n	n	n	n	n	n
CCCCOc1ccc(-n2nc(C)cc2C)nn1	n	n	n	n	n	n
COc1cccc(S(=O)(=O)N(C)C[C@@H]2OCc3cnnn3CCCC(=O)N([C@@H](C)CO)C[C@@H]2C)c1	x	n	n	n	n	n
CN(CCOc1ccccc1)C(=O)CNC(=O)c1ccc(C(C)(C)C)cc1	x	x	x	x	n	x
C=CCSc1nsc(NC(=O)Nc2ccc(F)cc2)n1	n	u	n	n	n	n
CCOC(=O)C(=Cc1ccc(-c2ccsc2C(=O)OC)o1)C(=O)OCC	n	n	22339	n	n	n
CCOC(=O)C1(C)CCN1C(=O)c1ccccc1C(F)(F)F (configuration not stated)	x	n	n	n	x	n
O=C(CCC(=O)Nc1nnc(C2CCCCC2)s1)Nc1ccc(F)cc1	n	n	n	n	n	n
COc1cccc(NC(=O)CNC(=O)c2ccc(C)o2)c1	n	n	n	n	n	n
CC(=O)Nc1ccc(NC(=O)C(C)OC(=O)c2cccs2)cc1 (configuration not stated)	x	n	n	n	n	n
CN1CCS/C1=C/C=C1/SC(=S)N(Cc2ccccc2)C1=O	n	n	n	n	n	n
CCN(CC)S(=O)(=O)c1cccc(-c2nnc(SC(C)C(=O)NCCC3=CCCCC3)o2)c1 (configuration not stated)	x	n	22080	n	n	n
CCn1ncc(C2=NOC(C(=O)Nc3cnn(C45CC6CC(CC(C6)C4)C5)c3)C2)c1C (configuration not stated)	n	n	21886	n	n	n
COc1ccc(S(=O)(=O)Nc2cc(C(=O)NCCC(C)C)ccc2N2CCOCC2)cc1	n	n	23444	n	n	n
CC(C)[C@@H](CO)N(C)S(=O)(=O)c1ccccc1Br	x	n	n	n	n	n
Cc1ccc(NC(=O)c2ccc(-n3cccn3)c([N+](=O)[O-])c2)cc1	n	n	16419	n	n	n
COc1ccc(S(=O)(=O)N(CCc2ccccc2)CC(=O)NC(C)C)cc1	n	n	22967	n	n	n
COc1ccc(OC)c(N=C2C(=O)Nc3ccccc32)c1	n	n	21377	u	n	n
CC(C)(C)NC(=O)c1ccc2c(c1)N(CC(=O)N1CCCCC1)C(=O)C(C)(C)O2	n	n	n	n	n	n
c1ccc(OCCNc2ccn3nc(-c4cccs4)cc3n2)cc1	x	n	n	n	x	n
CC(=O)Nc1ccccc1OCC(O)CS(=O)(=O)c1ccc(C(F)(F)F)cn1 (configuration not stated)	n	n	n	n	n	n
CC(C)NC(=O)COc1coc(CN2CCN(Cc3ccccc3)CC2)cc1=O	53	n	n	n	n	n
CCSC1=C(C#N)C2(CCCCC2)C(C#N)=C(N)N1	n	n	n	n	n	n
CCCCCCOC(=O)CCc1c(C)nc(N)[nH]c1=O	52	n	n	n	n	n
CC1CC(CC(C)C(=O)NC(=S)Nc2ccc(S(N)(=O)=O)cc2)C(=O)O1 (configuration not stated)	n	n	n	n	n	n
SMILES	VHR inh abs	BoNT-F LC inh	Autofluor counter	BoNT-A LC inh2	MazF activator	Anthrax LF prot
COc1ccc(CNCCC2(O)CC(C)N(C)CC2C)cc1OC (configuration not stated)	n	u	n	n	n	n
CCN1CCN(S(=O)(=O)c2c[nH]c(C(=O)OC)c2)CC1	n	n	n	n	n	n
Cc1ccc(N(Cc2cc(=O)[nH]c3ccccc23)C(=O)c2ccco2)cc1	n	n	23679	n	n	n
COc1ccc(N/C=C2/CCCCC2=O)cc1	n	n	21936	n	n	n
C=C(C)C1CC=C(C)/C(=N/NC(=O)c2ccc(NC(=O)CC)cc2)C1 (configuration not stated)	n	n	17225	u	n	n
COc1cc2c(cc1OC)C(c1cccc(F)c1)CC(=O)N2 (configuration not stated)	51	x	x	x	n	x
CCc1cc(C(=O)NNC(=S)Nc2cc(C)ccc2C)cs1	n	n	23483	n	n	n
C[C@@H]1CN([C@@H](C)CO)C(=O)c2cc(Br)cnc2O[C@H]1CN(C)C(=O)Nc1ccccc1	x	n	n	n	n	n
O=C(c1ccc(Cn2cnnn2)cc1)N1CCCC(Nc2ccc(F)c(F)c2)C1 (configuration not stated)	n	n	n	n	n	n
O=C(c1cc2ccccc2o1)N1CCN(S(=O)(=O)c2c(F)cccc2F)CC1	x	n	20189	n	n	n
COc1ccc(CNC(=O)CN(Cc2ccccc2)S(=O)(=O)c2ccc(Cl)cc2)cc1	n	n	22889	n	n	n
O=c1oc2ccccc2n1Cc1ccccc1	n	n	n	n	n	n
Brc1cccc(-c2nnc3sc(CN4CCCCC4)cn23)c1	n	n	n	n	n	n
CCN1/C(=C2\C(=O)N(c3ccccc3)N=C2C)C=Cc2cc(C)ccc21	n	n	n	n	n	n
CCOc1ccc(CCNC(=O)CS(=O)Cc2nc(-c3ccccc3C)oc2C)cc1OCC (configuration not stated)	n	n	20576	n	n	n
Cc1ccc(C2CC(c3cccs3)n3nc(N)nc3N2)cc1 (configuration not stated)	n	n	16364	n	n	n
Cc1cccc(NC(=O)[C@@H]2CCCN2C(=O)OC(C)(C)C)c1	58	n	n	n	n	n
c1ccc(-c2csc(-n3cnnn3)n2)cc1	n	n	21991	n	n	n
O=C(Cc1csc(N2CCOCC2)n1)N/N=C/c1cccc(O)c1	n	n	n	n	n	n
C/C(=N\NC(=O)c1c(Cl)cnn1C)c1cccnc1	n	n	u	n	n	n
Cc1c(C(=O)NCc2ccccn2)sc2nc(-c3ccccc3)cn12	n	n	n	n	n	n
COc1ccc(C(=O)CSc2nnc(CNC(=O)c3ccc(S(=O)(=O)N(C)C)cc3)o2)cc1	n	n	n	n	n	n
CS(=O)(=O)N(Cc1ccco1)Cc1ccccc1Cl	n	n	20334	u	n	n
CCc1nnc(NC(=O)C2CCCN2C(=O)Nc2ccc(C)cc2)s1 (configuration not stated)	n	n	n	n	n	n
O=C(NCCN1CCOCC1)C1CC(=O)N(c2ccc(Cl)cc2)C1 (configuration not stated)	50	n	n	n	n	n
SMILES	VHR inh abs	BoNT-F LC inh	Autofluor counter	BoNT-A LC inh2	MazF activator	Anthrax LF prot
CCCCOc1ccc(NC(=O)Nc2nnc(C)s2)cc1	57	n	n	n	n	n
O=C(O)CCCC(=O)Nc1cccc([N+](=O)[O-])c1	n	n	n	n	n	n
CCOC(=O)c1ccc(COC(=O)c2ccc3c(c2)-c2ccccc2C3=O)cc1	n	n	n	n	n	n
CC(C)CN(C(=O)COC(=O)c1ccc2ccccc2n1)C1CCS(=O)(=O)C1 (configuration not stated)	n	n	n	n	n	n
CCC(=O)N(Cc1ccco1)c1nc(-c2ccc(OC)cc2)cs1	n	n	n	n	n	n
CCOc1ccccc1Nc1nnc(SCC(=O)N2CCCC2)s1	n	n	n	n	n	n
